The text below walks through data of PubChem BioAssay (EPA / NIEHS).

The source made the active and inactive calls. The calls were made as follows: active = hit-call score of the fitted dose curve at least 0.9, where 1 is the maximum; inactive = score below 0.9.

The term AC50 denotes the concentration at which the activity in the assay is half-maximal.

A short description of the experiment: CCTE_Shafer_MEA_acute_synchrony_index: CCTE's Neural Acute Assay for Synchrony, Shafer Lab (AID 2284027).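 Also: network synchrony index of spontaneous spiking in primary rat cortical neurons on MEAs; fitted for loss of signal so actives lower synchrony relative to DMSO.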 The gist of the method:
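The synchrony index is taken as percent change per well between a 40 min baseline and a 40 min recording with compound (0.03–40 uM), at 37C. Rat cortical cultures on multiwell MEAs at DIV 13 or 15, spike threshold 8× rms noise.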
As for `CC1=C(C)S(=O)(=O)CCS1(=O)=O`, the outcome was inactive.
Consider `Cc1cc(Cc2ccc(N)c(C)c2)ccc1N`, for which the AC50 is 20 µM (active).
In the case of `Oc1ccc(O)cc1`, the compound was called inactive.
Same read-out and setting: as for `CCCCC(CC)COP(=O)(OCC(CC)CCCC)OCC(CC)CCCC` (configuration not stated), the entry is “inactive”.
With `CN(C)C(=O)NC1(c2ccccc2)CCN(CCC[C@]2(c3ccc(Cl)c(Cl)c3)CCCN(C(=O)c3ccccc3)C2)CC1`, the AC50 was 6.12 µM (active).
Same read-out and setting: as for `COC(=O)[C@H]1[C@H]2C[C@@H]3c4[nH]c5cc(OC)ccc5c4CCN3C[C@H]2C[C@@H](OC(=O)c2cc(OC)c(OC)c(OC)c2)[C@@H]1OC`, the figure is 4.97 µM (active).
For the compound `CC(C)COC(=O)CCCCC(=O)OCC(C)C`, the compound was classed as inactive.
Still for that read-out and setting: as for `CC(C)NCC(O)c1ccc(O)c(O)c1` (configuration not stated), the entry is “inactive”; as for `Cc1cc(SC2=C(O)C[C@@](CCc3ccc(N)cc3)(C(C)C)OC2=O)c(C(C)(C)C)cc1CO`, “inactive”.
As for `Nc1nc(=S)c2[nH]cnc2[nH]1`, the AC50 is 3.98 µM (active).
`NC(=Nc1ccccc1)Nc1ccccc1`: the outcome was inactive.
As to `CCc1cc(C2=C(C(=O)O)N(c3ccccc3C(F)(F)F)S(=O)(=O)c3ccccc32)cc2c1OCO2`, the compound was called inactive.
Same read-out and setting: for `CN(C)C(=O)NC1(c2ccccc2)CCN(CC[C@@]2(c3ccc(F)c(F)c3)CN(C(=O)c3ccccc3)CCO2)CC1` the value was “inactive”; for `CCN(CC)CCOc1ccc(C(=C(Cl)c2ccccc2)c2ccccc2)cc1`, “inactive”; for `OCC(CO)n1cnc(-c2ccc(F)cc2)c1-c1ccnc(Oc2ccccc2)n1`, “inactive”.
The same measure, in the same setting: as for `c1ccc2occc2c1`, the entry is “inactive”; as for `COc1ccc(OC(F)(F)F)cc1CN[C@H]1CCCN[C@H]1c1ccccc1`, “inactive”.
